Reference: PubChem BioAssay AID1117358 (Southern Research Institute, 2015)
Among all 2,300 compounds or so, about 160 (7%) were called active. The rule behind the calls is not given here. The list is a sample of the results. A call without a number means that no potency is given here. Potency and affinity values are given separately.

Test: Vero cell cytotoxicity, dose response, cytotoxicity control for Vif-APOBEC3G degradation inhibitor project, Vero cells (AID 1117358)
Conditions: CellTiter-Glo ATP luminescence, 72 h; series mostly up to 40 µM
For `Cc1cccc(CCNC(=O)CCc2nc(-c3ccccc3F)no2)c1`, the outcome was “inactive”.
With `O=C(N/N=C/C=C\c1ccco1)c1cccnc1` the outcome was “inactive”.
For `Cc1cc(C)nc(N(C#N)CN2C(=O)c3ccccc3S2(=O)=O)n1`, the outcome was “inactive”.
In the case of `COC(=O)CSc1nnc(CNC(=O)c2cccs2)n1-c1cc(OC)ccc1OC`, the outcome is reported as “inactive”.
With `COc1ccc(OC)c(-c2cc(C(=O)NCc3cccs3)no2)c1` the outcome was “inactive”.
With `c1ccc2c(c1)ccc1nnc(SCc3ccc4c(c3)OCO4)n12` the outcome was “inactive”.
For `CCOC(=O)NC1(NC2CCCCC2)Oc2ccccc2O1`, the outcome was “inactive”.
For `CC(C)(C)NC(=O)C1N(c2cccnc2)C(=O)C2C(C(=O)Nc3ccccc3F)C3(C)C=CC21O3` (stereo unspecified), the outcome was “inactive”.
For `O=S(=O)(c1ccc(Cl)s1)N1CCN(Cc2ccccc2)CC1`, the outcome was “inactive”.
For `O=C(CN1CCN(S(=O)(=O)c2ccc(Cl)cc2)CC1)Nc1ccc2c(c1)OCCO2`, the outcome was “inactive”.
For `CCC(C)(C)C1CCc2c(sc(NC(=O)c3ccoc3C)c2C(N)=O)C1` (stereo unspecified), the outcome was “inactive”.
For `O=C(CSc1nnc(-c2cccnc2)n1Cc1ccco1)c1ccc(Br)cc1`, the outcome was “inactive”.
With `Cc1c(C(=O)Nc2ccc(Cl)cc2)c2ccccn2c1CCc1ccncc1` the outcome was “inactive”.
For `O=C(O)CCC(=O)NNC(=O)CCC(=O)NCc1ccccc1`, the outcome was “inactive”.
With `C/C(=C/C(=O)NCc1ccccc1)C(=O)O` the outcome was “inactive”.
For `Cc1cc(F)ccc1S(=O)(=O)Nc1ccccc1C(=O)Nc1ccc2[nH]c(=O)[nH]c2c1`, the outcome was “inactive”.
For `COC(=O)c1ccccc1NC(=O)C1CCCC1`, the outcome was “inactive”.
With `COc1ccc(NC(=O)/C(C#N)=C\c2cc(C)n(-c3ccc(Oc4ccc([N+](=O)[O-])cn4)cc3)c2C)cc1` the outcome was “inactive”.
For `Cc1ccc(Cc2cnc(NC(=O)/C(C#N)=C/c3ccc(-c4ccc([N+](=O)[O-])cc4)o3)s2)cc1`, the outcome was “inactive”.
With `O=C(NCc1ccc(F)cc1)c1c(O)c2cccc3c2n(c1=O)CCC3` the outcome was “inactive”.
For `CCSC1=C(C#N)C(c2cccs2)C(C(=O)OC)=C(C)N1` (stereo unspecified), the outcome was “inactive”.
For `CCn1c(=O)c(C(=O)NCc2ccccn2)c(O)c2ccccc21`, the outcome was “inactive”.
In the case of `CCOC(=O)c1c(O)c2ccccc2n(-c2ccccc2)c1=O`, the outcome is reported as “inactive”.
In the case of `Cc1ccc2cc3c(NC(=O)c4cccnc4)nn(C)c3nc2c1`, the outcome is reported as “inactive”.
For `CN(C)C(CNC(=O)c1cccnc1Sc1ccccc1)c1ccco1` (stereo unspecified), the outcome was “inactive”.
For `O=C(c1cnn2c(C(F)F)cc(C3CC3)nc12)N1CCc2ccccc2C1`, the outcome was “inactive”.
For `O=C(NC1CCCC1)c1ccc(CNc2c(N3CCOCC3)c(=O)c2=O)cc1`, the outcome was “inactive”.
For `Cc1cc(C(=O)CN2C(=O)c3ccccc3S2(=O)=O)c(C)n1CC1CCCO1` (stereo unspecified), the outcome was “inactive”.
For `CN(C)[C@H]1N(C(=O)c2ccc(Br)cc2)N=C2c3ccccc3S(=O)(=O)N21`, the outcome was “inactive”.
In the case of `Cc1c(NS(=O)(=O)c2cccc(C(=O)NCc3ccncc3)c2)c(=O)n(-c2ccccc2)n1C`, the outcome is reported as “inactive”.
For `O=C(CCCc1ccccc1)N1CCN(c2ccc([N+](=O)[O-])cc2)CC1`, the outcome was “inactive”.
For `Cc1ccc(-c2nc3s/c(=C\c4ccco4)c(=O)n3n2)cc1`, the outcome was “inactive”.
In the case of `O=C(NCC1CCCO1)c1cc(-c2ccco2)nc2ccccc12` (stereo unspecified), the outcome is reported as “inactive”.
With `CCCC(=O)Nc1cccc(-c2nc3ccccc3o2)c1` the outcome was “inactive”.
In the case of `CCn1c(SCC(=O)n2nc(C)cc2C)nnc1-c1ccc2c(c1)OCO2`, the outcome is reported as “inactive”.
With `Cc1c(/C=N\NC(=O)c2csc3ccccc23)cnn1C` the outcome was “inactive”.
In the case of `CN(CCOCCOc1ccc2ccccc2c1)Cc1ccccc1`, the outcome is reported as “inactive”.
For `Cc1cc(NC(=O)c2cncc(Br)c2)no1`, the outcome was “inactive”.
In the case of `O=C(O)c1cc(-c2ccc(N3CCOCC3)cc2)nn1-c1ccc(F)cc1F`, the outcome is reported as “inactive”.
With `CC(=O)C1=C(O)C(=O)N(Cc2ccco2)C1c1ccc(F)cc1` (stereo unspecified) the outcome was “inactive”.
For `COc1ccc(N2C(=O)C3CCCN3C2c2ccc(C)cc2)cc1` (stereo unspecified), the outcome was “inactive”.
In the case of `Cc1[nH]c2ccccc2c1C(=O)CN1CCC(C(N)=O)(N2CCCCC2)CC1`, the outcome is reported as “inactive”.
In the case of `Cc1[nH]c2ccccc2c1C(=O)Cn1c(=O)oc2ccccc21`, the outcome is reported as “inactive”.
In the case of `Cc1nn(Cc2ccccc2)c(C)c1NC(=O)Cn1nc([N+](=O)[O-])c(Cl)c1C`, the outcome is reported as “inactive”.
In the case of `Cc1nn(Cc2ccc(Cl)cc2)c(C)c1NC(=O)c1cc(-c2ccc3c(c2)OCO3)on1`, the outcome is reported as “inactive”.
In the case of `CC1(C)Oc2ccc(C(=O)NC3CCCC3)cc2N(CC(=O)NC2CCCC2)C1=O`, the outcome is reported as “inactive”.
With `CCOc1ccc(N(CC(=O)NC(C)(C)C)S(=O)(=O)c2c(C)noc2C)cc1` the outcome was “inactive”.
With `Cn1nnnc1SCC(=O)NCc1ccco1` the outcome was “inactive”.
With `CN(C)S(=O)(=O)N1CCC(CCCC2CCN(S(=O)(=O)N(C)C)CC2)CC1` the outcome was “inactive”.
In the case of `Cc1ccc(NC(=O)COc2ccccc2C(=O)Nc2ccccc2)cc1Cl`, the outcome is reported as “inactive”.
In the case of `O=C(C/C=N/OCc1c(Cl)cccc1Cl)c1ccc(Cl)cc1`, the outcome is reported as “inactive”.
For `Cc1cc(C)cc(NCc2cc3c(cc2[N+](=O)[O-])OCO3)c1`, the outcome was “inactive”.
In the case of `O=C(Oc1ccccc1)c1cccc2cccnc12`, the outcome is reported as “inactive”.
With `CC(C)c1ccc(NC(=O)C(c2ccccc2)N2CCC3(CC2)OCCO3)cc1` (stereo unspecified) the outcome was “inactive”.
In the case of `Oc1cccc(/C=N/c2c(-c3ccco3)nc3ccccn23)c1`, the outcome is reported as “inactive”.
In the case of `CCC(c1nnnn1C(C)(C)CC)N(CCCO)Cc1cc2cc(C)cc(C)c2[nH]c1=O` (stereo unspecified), the outcome is reported as “inactive”.
In the case of `Cc1cccc(-n2c(Cc3cc(=O)[nH]c(=O)[nH]3)nnc2SCC(=O)NCC2CCCO2)c1` (stereo unspecified), the outcome is reported as “inactive”.
For `CC(NC(=O)c1cccs1)C(c1cccs1)N1CCN(Cc2ccccc2)CC1` (stereo unspecified), the outcome was “inactive”.
In the case of `CCOC(=O)c1c(NC(=O)c2cc(CC(C)C)on2)sc(C(C)=O)c1C`, the outcome is reported as “inactive”.
For `N#CC1=C(Nc2ccccc2)SC=C(c2ccc(Br)cc2)N=C1N1CCOCC1`, the outcome was “inactive”.
In the case of `Cc1nc2ccc(S(=O)(=O)N(C)CC(=O)N3CCc4ccccc43)cc2s1`, the outcome is reported as “inactive”.
For `COc1cccc(-c2nnc(SCC(=O)N3CCOCC3)o2)c1`, the outcome was “inactive”.
For `CCOc1ccc(Cl)cc1S(=O)(=O)N1CCN(c2ccc(F)cc2)CC1`, the outcome was “inactive”.
In the case of `CCOc1ccc(C2=[N+]([O-])C(C)(C)N(O)C2(C)C)cc1`, the outcome is reported as “inactive”.
With `CC1=CC(C)(C)Nc2ccc(OC(=O)CN3C(=O)c4cccc5cccc(c45)C3=O)cc21` the outcome was “inactive”.
For `O=C(Oc1cccnc1)c1ccc(Cl)cc1`, the outcome was “inactive”.
For `Cc1ccc(-c2ccc(CCC(=O)O)n2NC(N)=S)cc1`, the outcome was “inactive”.
In the case of `Cc1cc(-c2[nH]nc3c2C(c2cccc(O)c2)C(C#N)=C(N)O3)c(C)s1` (stereo unspecified), the outcome is reported as “inactive”.
With `CCC(C)C(NC(=O)[C@@H](NC(=O)c1ccccc1F)C(C)C)C(=O)OC` (stereo partly specified) the outcome was “inactive”.
In the case of `C/C(=N\OC(=O)c1ccc(F)cc1)c1sc(-c2ccccc2)nc1C`, the outcome is reported as “inactive”.
For `Cc1ccc2cc(CN(Cc3nnnn3Cc3ccco3)CC3CCCO3)c(=O)[nH]c2c1C` (stereo unspecified), the outcome was “inactive”.
In the case of `C=CCNc1nc2ccccc2nc1NS(=O)(=O)c1cccs1`, the outcome is reported as “inactive”.
In the case of `COc1ccc(C(=O)NCc2cn3cccc(C)c3n2)cc1OC`, the outcome is reported as “inactive”.
For `CCOC(=O)C(NC(=O)NC1CCCCC1)(c1ccccc1)C(F)(F)F` (stereo unspecified), the outcome was “inactive”.
For `Cc1cc(C)cc(Nc2ccc(C(=O)O)cc2N)c1`, the outcome was “inactive”.
In the case of `S=C(Nc1cccc(Cl)c1)NC1CCCCC1`, the outcome is reported as “inactive”.
For `CCCNC(=S)NC1CCCC1`, the outcome was “inactive”.
With `COc1ccc(C(=O)NCc2cccnc2)cc1OC` the outcome was “inactive”.
For `CC1CCN(C(=O)CCc2nc3cc(S(=O)(=O)N(C)C)ccc3n2C)CC1`, the outcome was “inactive”.
For `CCOC(=O)c1c(C)[nH]c(C(=O)OCC(=O)N2c3ccccc3CC2C)c1C` (stereo unspecified), the outcome was “inactive”.
With `COc1ccccc1C(=O)Nc1ccc(S(=O)(=O)Nc2cc(C)nc(C)n2)cc1` the outcome was “inactive”.
With `COc1cc(C(=O)Nc2ccc(S(=O)(=O)NC(C)C)cc2)cc(OC)c1OC` the outcome was “inactive”.
With `COc1cc(NC(=O)c2cc3nc(C)cc(C)n3n2)c(OC)cc1Cl` the outcome was “inactive”.
For `NC(=O)C[C@@H]1N[C@]2(C(=O)Nc3ccccc32)[C@@H]2C(=O)N(c3cc(C(F)(F)F)ccc3Cl)C(=O)[C@H]12`, the outcome was “inactive”.
In the case of `CCc1cc2cc(C)cc(C)c2nc1SCC(=O)N1CCN(C(=O)c2ccco2)CC1`, the outcome is reported as “inactive”.
For `COc1cc(C(=O)OCCN2CCCCC2)ccc1O`, the outcome was “inactive”.
For `CCN1C(=O)c2ccccc2S(=O)c2ccc(C(=O)NC3CC3)cc21` (stereo unspecified), the outcome was “inactive”.
In the case of `Cc1cccc(C)c1NS(=O)(=O)c1c(C)[nH]c(=O)[nH]c1=O`, the outcome is reported as “inactive”.
In the case of `CC(C)(C)NC(=O)COC(=O)c1cc(S(=O)(=O)N2CCCCC2)ccc1N1CCOCC1`, the outcome is reported as “inactive”.
In the case of `CCN(CC)C(=O)CSCC(=O)Nc1ccccc1`, the outcome is reported as “inactive”.
In the case of `CC(C)(C)OC(=O)N1CCCC1C(=O)N1CCc2ccccc21` (stereo unspecified), the outcome is reported as “inactive”.
For `CCOC(=O)CSc1nnc(CNC(=O)c2cccs2)n1CCc1ccccc1`, the outcome was “inactive”.
With `CCN1CCc2c(C#N)c(NCc3ccccc3)nc(N(CC)CC)c2C1` the outcome was “inactive”.
In the case of `Nn1c(SCC(=O)NC2CCCc3ccccc32)nnc1-c1cccs1` (stereo unspecified), the outcome is reported as “inactive”.
For `O=C(Cc1cc(=O)[nH]c(=O)[nH]1)NCC1CCCO1` (stereo unspecified), the outcome was “inactive”.
For `O=C(NCc1ccncc1)c1ccc(Cn2cc(C(F)(F)F)ccc2=O)cc1`, the outcome was “inactive”.
In the case of `O=C(NCc1ccccn1)c1ccc(Cn2cc(Br)cn2)o1`, the outcome is reported as “inactive”.
With `O=S(=O)(c1ccc(OCc2nc3ccccc3s2)c(Cl)c1)N1CCOCC1` the outcome was “inactive”.
In the case of `CCNc1nc(OCCNS(=O)(=O)c2cc(C)ccc2C)nc(N(C)C)n1`, the outcome is reported as “inactive”.
With `CCC(Cc1ccccc1)NC(=O)C1CCN(S(=O)(=O)c2c(C)noc2C)CC1` (stereo unspecified) the outcome was “inactive”.
For `CC1Cc2ccccc2N1C(=O)C1CCN(S(=O)(=O)Cc2ccccc2)CC1` (stereo unspecified), the outcome was “inactive”.
For `COC(=O)c1ccc(C)c(NS(=O)(=O)c2ccc(NC(C)=O)cc2)c1`, the outcome was “inactive”.
With `O=C(CSc1nncs1)NC(=O)NCc1ccccc1` the outcome was “inactive”.
In the case of `COc1ccc(S(=O)(=O)N(CC(=O)O)c2ccccn2)cc1`, the outcome is reported as “inactive”.
For `CC(=O)c1ccc(NC(=O)c2ccc3nc(-c4ccco4)c(-c4ccco4)nc3c2)cc1`, the outcome was “inactive”.
In the case of `CCOc1ccc(-n2c(=O)c3c(C)c(C)sc3n(CC(=O)NCc3ccco3)c2=O)cc1`, the outcome is reported as “inactive”.
